Drawing on PubChem BioAssay AID1347426 (Functional Genomics Laboratory (NCATS/FGL), 2020), this text covers median seed-adjusted z-score for 55 sequences.

About 1,400 (4.5%) of roughly 31,000 sequences were called active. Many of the other results were omitted from the sample, so actives are more common in it than they were. Unmarked numbers belong to inactive results.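 The calls were made as follows: active = median seed-adjusted z-score above 1 or below -1; inactive = the rest.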

The nature of this experiment: Novel Modifiers of Survival Motor Neuron (SMN) Protein: Gene Identification via Genome-wide siRNA Screen. Particulars: HEK293T SMN2-luciferase reporter, siRNA knockdown, 72 h; actives lie on both sides. The source says:
Spinal muscular atrophy (SMA) is the most common neuromuscular autosomal recessive disorder and one of the leading genetic causes of infant death. SMA results from mutations inducing loss of function or deletion in the survival of motor neuron-1 gene (SMN1), leading to deficiency of the survival motor neuron (SMN) protein. Although a second nearly identical gene, SMN2, is retained in humans, its expression primarily produces an aberrantly spliced isoform that is largely unstable and quickly degraded. We performed a genome-wide RNAi screen using a cell-based reporter assay to identify genes and pathways that modulate SMN protein stability. The screen identified over 200 genes that led to the greatest increase or decrease in luciferase expression.
Using HEK293T cells stably expressing a luciferase reporter that combines the promoter and splicing based cassettes in tandem with the major portion of the native SMN2 cDNA with luciferase, we performed a genome-wide RNAi screen to identify modulators of SMN protein levels. Luciferase is expressed when full-length SMN protein is generated with luminescence signal proportional to SMN protein levels. Our luciferase-based reporter assay was used to screen Ambion Silencer Select Human Druggable Genome siRNA library (10418 genes, 3 unique siRNAs per gene) using lipid-based reverse transfection.
Briefly, 1 pmol of each siRNA was spotted to a well of a 384-well plate (Corning, Corning, NY) and 20 microL of serum-free DMEM containing […] of Lipofectamine RNAiMax (Life Technologies, Carlsbad, CA) was then added to each well. Transfected cells were maintained at 37 degrees C in 5% CO2 for 72 hours, 20 microL of ONE-Glo Reagent (Promega) was added to wells for luciferase quantification. Raw luminescence reads were normalized to Ambion(R) Silencer(R) Negative Control #2 siRNA, then log10 transformed. A robust statistical measure of median absolute deviation (MAD) to standardize siRNA activities from each screen. Common Seed Analysis was used to help prioritize clean hits as opposed to those appearing to arise from seed based off-target effects. Candidate modulators were defined as the genes having a MAD score greater than 1.0 or less than -1.0.
On the technique in general: In a reporter assay the amount or activity of a reporter protein is the signal.
For the sequence AGAACGUGCUCUUCGCUCATT against PRKAR1B, the median seed-adjusted z-score is -0.0406.

For the sequence GAACCUCAGUUGAGUAUUUTT against RPE, the median seed-adjusted z-score was 0.616.

Consider GGUCUAAACUUGAUCCAAATT against CCAR1, for which the median seed-adjusted z-score is -1.18 (active).

For the sequence GCCUCAUCGUUCUGCAGAATT against ZNF628, the median seed-adjusted z-score is -0.121.

Regarding GGGAGAAGGUGAGCAGUAUTT against ZYX, the median seed-adjusted z-score is 0.273.

Take CAAGGGCACAGGCACAAAATT against SBK1: the median seed-adjusted z-score was 0.0587.

Consider GAUCCAGAAGGGUAGUUAUTT against SERPINB2, for which the median seed-adjusted z-score was -0.0739.

For CAGCGAUUUUAAAUCGUAUTT against HSD17B13, the median seed-adjusted z-score was -0.329.

Regarding GCAAGACCACGCUCCUUUATT against ARL11, the median seed-adjusted z-score was 1 (active).

As to AGAUAAAGCGAUCUAAACUTT against ASCC3, the median seed-adjusted z-score is -0.192.

Take GGAACUCAUUAUACAAUGATT against CLCN3: the median seed-adjusted z-score was -0.0801.

As to GGACCUAUGAGCAACGAAATT against ATP1A4, the median seed-adjusted z-score was 0.116.

In the case of GGAGCACAGAAUACCGGAATT against C3orf64, the median seed-adjusted z-score is 0.0771.

CAAGGUCUCCUGUGCUGAATT against MYOG: the median seed-adjusted z-score was -0.0972.

Turning to CAAGUACAAUACUAACUGUTT against ZNF280C, the median seed-adjusted z-score was 0.336.

Regarding GCUACAGUCUCUACCCUGATT against BARX1, the median seed-adjusted z-score was 1.63 (active).

As to CGAAGGAAAUGUACAGCAATT against SLC25A42, the median seed-adjusted z-score was -1.02 (active).

For GAAAACCCUUGUAAGUAUATT against ZNF354A, the median seed-adjusted z-score is 0.401.

For CGUUAUGCCUGGUCUCCUATT against SPPL3, the median seed-adjusted z-score is 0.652.

Turning to GGAAUUGUGGUGUUAGUAATT against POLN, the median seed-adjusted z-score is -0.129.

As for GGAUACUCUGAUGAAGAUATT against GNAQ, the median seed-adjusted z-score is -1.23 (active).

As for ACCGUAUUCCUAUAUCUCATT against FOXA3, the median seed-adjusted z-score was 0.128.

Regarding CAAGAAAACUGCGAAUAAATT against STX2, the median seed-adjusted z-score is 0.442.

As to CGCUAUACCUACCAGCAAATT against DNAJB12, the median seed-adjusted z-score was 0.

On to GAUAGGAUGUGACAAUGAATT against ING2, for which the median seed-adjusted z-score was 0.126.

On to GACCUUGAAUGUUCAACAUTT against ZNF470, for which the median seed-adjusted z-score was -1.26 (active).

Regarding GGACCAUCCAGCUUCUGGATT against GALE, the median seed-adjusted z-score is -0.153.

As for GGCUCCUUAUAUGACUAUUTT against ACVR1C, the median seed-adjusted z-score is -0.0005.

Take CAGCAGUACCGACAGAAGATT against ATAD3B: the median seed-adjusted z-score is -0.624.

Regarding CCUUAUCCGCUACCUCCAATT against TAF5L, the median seed-adjusted z-score was 0.409.

Regarding GCAUCUAUGUCAACAAGAUTT against POLR2I, the median seed-adjusted z-score is -3.27 (active).

Regarding GAAUGUAACUUCACAACCATT against ZHX2, the median seed-adjusted z-score is 0.0708.

Take CAAGGAGCAAGGUUCGGAATT against KIRREL3: the median seed-adjusted z-score was -0.206.

On to CGAGGAACUAAGACUCAAATT against GPR151, for which the median seed-adjusted z-score was -0.263.

On to GCUCUAAGGUUACGGAAGATT against MCOLN2, for which the median seed-adjusted z-score was -0.0234.

As for GGACCGUCUACUCAUCCAATT against IL8RB, the median seed-adjusted z-score is -0.387.

Take GCAAGCGAGUCAACACCAATT against DRD2: the median seed-adjusted z-score is -0.0273.

As for CCAGGUCACGAGUCAAGUATT against KTI12, the median seed-adjusted z-score was 0.0814.

With GAUCAUUGCUGGGAAUCUATT against GPR52, the median seed-adjusted z-score is -1.17 (active).

As to CGAGUUAGCAAGUUCAGCATT against CTRL, the median seed-adjusted z-score is 0.0758.

As to GCACGAAAAUCCCGACAUATT against DDX54, the median seed-adjusted z-score was 0.

On to AGAUGUGACUGGCUGGUCATT against LCN12, for which the median seed-adjusted z-score was 0.124.

For the sequence CCCUGGACGCUGAUGAGUUTT against CAPS, the median seed-adjusted z-score is -1.25 (active).

Regarding GUCGAGUAUUCAUCCGAGATT against DHX57, the median seed-adjusted z-score is -0.138.

Turning to GCUCAUGGUUGAUGAUUCUTT against RABGGTA, the median seed-adjusted z-score is -0.0601.

For GGACCUGCAUAUGAAAGUATT against PCDH8, the median seed-adjusted z-score was -1.03 (active).

As to CACGAAAUCAUGCAAAUCATT against RPL17, the median seed-adjusted z-score is -0.13.

For the sequence GUGUGGUAGCUAUUGACAATT against TSC22D1, the median seed-adjusted z-score was 0.

Regarding GCUUCACCCUGGCUAGAAATT against ECHDC2, the median seed-adjusted z-score was -0.0827.

In the case of CAAGAGGGUUUUUACCAUATT against SEC11C, the median seed-adjusted z-score is 0.508.

GUGUUAUAACAAUCGAAGATT against CAPSL: the median seed-adjusted z-score is -0.168.

As for CAGUGAAUCUUGGUUGUAATT against TBP, the median seed-adjusted z-score is -1.25 (active).

As to CCUCAUUGAUCAUCACCGATT against ZNF567, the median seed-adjusted z-score is -0.114.

Turning to GGCUAACUACUGAGCUGAATT against C1RL, the median seed-adjusted z-score is -0.148.

With AAGACAUGAUGUUCCACAATT against ADCY6, the median seed-adjusted z-score is -0.0652.
